Measurements as given in PubChem BioAssay (Tox21).
Records with an inconclusive call do not appear. Calls of active or inactive are those of the source. Unless noted, calls come from the whole dose curve; as a rule, active = well fitted curve in the direction sought with a large enough effect in the repeat runs; inconclusive = weak or mixed curves; inactive = no such curve, though single readings can be large; an effect the other way counts as inactive or inconclusive.

How the values were obtained:
[1] = target: Thyrotropin receptor (Homo sapiens) (UniProt P16473); test: qHTS assay to identify small molecule antagonists of the thyroid stimulating hormone receptor (TSHR) signaling pathway (AID 1259385; calls by dose curve; note: nearly all actives have a fitted effect of over 20% in size); conditions: TSHR-HEK293 cAMP HTRF, TSH-stimulated antagonist mode; series mostly up to 92.4 µM
Chain of Thyrotropin receptor (Homo sapiens) (P16473 whole entry, looked up): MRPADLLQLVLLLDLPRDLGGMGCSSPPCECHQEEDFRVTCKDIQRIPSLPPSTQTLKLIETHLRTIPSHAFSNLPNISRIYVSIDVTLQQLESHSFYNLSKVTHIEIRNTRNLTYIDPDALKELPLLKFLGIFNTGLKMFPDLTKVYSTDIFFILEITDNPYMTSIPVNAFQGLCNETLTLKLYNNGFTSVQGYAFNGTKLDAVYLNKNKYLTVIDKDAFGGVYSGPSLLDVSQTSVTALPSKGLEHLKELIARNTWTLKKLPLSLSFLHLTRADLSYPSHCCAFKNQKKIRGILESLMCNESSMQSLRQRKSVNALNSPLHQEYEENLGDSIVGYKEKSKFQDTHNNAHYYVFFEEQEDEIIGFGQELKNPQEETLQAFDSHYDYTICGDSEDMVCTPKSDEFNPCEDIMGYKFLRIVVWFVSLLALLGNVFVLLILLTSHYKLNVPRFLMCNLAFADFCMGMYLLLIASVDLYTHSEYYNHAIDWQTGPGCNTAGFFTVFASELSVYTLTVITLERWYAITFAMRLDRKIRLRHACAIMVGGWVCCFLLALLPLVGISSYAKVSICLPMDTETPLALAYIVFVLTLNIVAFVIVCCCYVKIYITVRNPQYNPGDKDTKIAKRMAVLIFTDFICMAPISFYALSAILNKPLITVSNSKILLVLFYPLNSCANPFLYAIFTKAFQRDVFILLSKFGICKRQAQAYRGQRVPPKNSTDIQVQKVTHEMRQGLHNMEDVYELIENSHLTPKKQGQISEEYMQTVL
Procedure, shortened: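 Antagonist mode: compound-treated TSHR-expressing HEK293 cells were stimulated with 1.5 ng/mL TSH (final) in presence of Ro20-1724 for 30 min at RT. HTRF cAMP detection after 1 h; each compound tested at 15 concentrations, triplicate.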

[2] = qHTS assay to identify small molecule agonists of the estrogen receptor alpha (ER-alpha) signaling pathway in the presence of an antagonist - cell viability counter screen (AID 1259386); conditions: VM7Luc4E2 viability, CellTiter-Fluor fluorescence, 22 h; series mostly up to 92.4 µM;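 note: cells exposed to compounds for 22 h at 37 °C before the viability read; nearly all actives have a fitted effect of over 30% in size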
Procedure, shortened: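 Using estrogen-depleted VM7Luc4E2 cells, the 15-concentration compound series was applied together with 10.0nM ICI-182,780 and incubated 22hr at 37C/5% CO2. Cell viability was then scored by CellTiter-Fluor.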

[3] = target: Progesterone receptor (Homo sapiens) (UniProt P06401); test: qHTS assay to identify small molecule agonists of the progesterone receptor (PR) signaling pathway (AID 1346784; calls by dose curve; note: nearly all actives have a fitted effect of over 30% in size); conditions: PR-UAS-bla HEK293T, beta-lactamase FRET ratio, 16 h; series mostly up to 92.4 µM
Chain of Progesterone receptor (Homo sapiens) (P06401 whole entry, looked up): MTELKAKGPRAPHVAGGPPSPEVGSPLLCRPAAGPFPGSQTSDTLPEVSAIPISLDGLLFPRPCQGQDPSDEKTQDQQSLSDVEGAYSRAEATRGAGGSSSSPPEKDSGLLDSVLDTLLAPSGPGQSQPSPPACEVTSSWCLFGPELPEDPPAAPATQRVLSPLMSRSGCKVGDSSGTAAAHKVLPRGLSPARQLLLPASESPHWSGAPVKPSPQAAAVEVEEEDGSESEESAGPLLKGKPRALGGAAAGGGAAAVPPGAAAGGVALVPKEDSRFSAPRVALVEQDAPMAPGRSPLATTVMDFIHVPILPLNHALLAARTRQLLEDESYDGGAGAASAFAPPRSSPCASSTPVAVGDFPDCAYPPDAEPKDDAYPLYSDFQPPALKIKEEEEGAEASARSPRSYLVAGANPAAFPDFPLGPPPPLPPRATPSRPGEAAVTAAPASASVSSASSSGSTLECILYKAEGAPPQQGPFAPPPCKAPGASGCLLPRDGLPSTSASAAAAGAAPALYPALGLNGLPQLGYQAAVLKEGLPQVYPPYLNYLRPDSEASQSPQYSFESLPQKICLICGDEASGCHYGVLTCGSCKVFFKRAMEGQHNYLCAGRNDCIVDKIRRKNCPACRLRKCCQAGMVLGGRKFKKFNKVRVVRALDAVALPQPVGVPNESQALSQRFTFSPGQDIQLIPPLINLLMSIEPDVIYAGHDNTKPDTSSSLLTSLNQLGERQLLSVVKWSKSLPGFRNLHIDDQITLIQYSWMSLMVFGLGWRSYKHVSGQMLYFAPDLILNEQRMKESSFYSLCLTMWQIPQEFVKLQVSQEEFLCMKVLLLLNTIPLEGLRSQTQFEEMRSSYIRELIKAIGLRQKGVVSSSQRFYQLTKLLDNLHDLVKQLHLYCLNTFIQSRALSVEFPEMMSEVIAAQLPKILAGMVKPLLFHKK
Procedure, shortened: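 Agonist qHTS: compounds pinned onto 3,000 PR-UAS-bla HEK 293T cells per well in charcoal-stripped serum medium, 16hr at 37C, then beta-lactamase activity measured by LiveBLAzer FRET fluorescence after 2 hours at room temperature.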

[4] = target: Progesterone receptor (Homo sapiens) (UniProt P06401); test: qHTS assay to identify small molecule antagonists of the progesterone receptor (PR) signaling pathway (AID 1346795; active = well fitted inhibition curve with a large enough effect in the signal ratio in the repeat runs, not every such curve was filed as active; the % refers to the signal ratio); conditions: PR-UAS-bla HEK293T, beta-lactamase FRET ratio, 16 h; series mostly up to 92.4 µM
Procedure, shortened: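 Antagonist mode with agonist R5020 at 1 nM final and 16 hr incubation at 37C. Reporter was beta-lactamase driven by UAS in HEK293T (PR-UAS-bla), 2% charcoal-stripped serum; signal from LiveBLAzer FRET substrate, 2 hr at room temperature.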

[5] = qHTS assay to identify small molecule antagonists of the progesterone receptor (PR) signaling pathway - cell viability counter screen (AID 1346798); conditions: PR-UAS-bla HEK293T viability, CellTiter-Glo luminescence, 16 h; series mostly up to 92.4 µM; note: nearly all actives have a fitted effect of over 50% in size
Procedure, shortened: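 Cytotoxicity read as CellTiter-Glo luminescence (30 min, room temperature) in the same wells as the beta-lactamase readout. HEK293T PR-UAS-bla cells in charcoal-stripped 2% FBS received compound and R5020, then 16 h at 37C, 5% CO2.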

[6] = qHTS assay to identify small molecule agonists of the progesterone receptor (PR) signaling pathway - cell viability counter screen (AID 1346799; calls by dose curve; note: nearly all actives have a fitted effect of over 45% in size); conditions: PR-UAS-bla HEK293T viability, CellTiter-Glo luminescence, 16 h; series mostly up to 92.4 µM
Procedure, shortened: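 Cytotoxicity measured by CellTiter-Glo luminescence (30 min, RT) in the same wells as the PR beta-lactamase agonist read. Those HEK293T cells had 16 h compound treatment at 37 C in 2% charcoal-stripped FBS medium.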

[7] = qHTS assay to identify small molecule antagonists of the TGF-beta/Smad signaling pathway - cell viability counter screen (AID 1346824); conditions: SBE-bla HEK293T viability, CellTiter-Glo luminescence; series mostly up to 76.8 µM; note: nearly all actives have a fitted effect of over 50% in size
Procedure, shortened: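 Cytotoxicity counter-screen run in the same wells as the beta-lactamase Smad reporter read: CellTiter-Glo luminescence after 30 min at room temperature. HEK 293T SBE-bla cells had 5 hr compound exposure at 37 C with TGF-beta1 (0.25 ng/mL stock).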

[8] = qHTS assay to identify small molecule agonists of the TGF-beta/Smad signaling pathway - cell viability counter screen (AID 1346829); conditions: SBE-bla HEK293T viability, CellTiter-Glo luminescence, 5 h; series mostly up to 76.8 µM; note: top concentration of the series differs between compounds; nearly all actives have a fitted effect of over 45% in size
Procedure, shortened: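 After overnight seating at 37 C and 5% CO2, reporter cells got compounds for 5 hr and FRET substrate for 2 hr; cell viability then came from CellTiter-Glo luminescence.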

[9] = qHTS assay to identify small molecule agonists of the TGF-beta/Smad signaling pathway (AID 1346859; active = well fitted activation curve with a large enough effect in the signal ratio in the repeat runs, not every such curve was filed as active; the % refers to the signal ratio); conditions: SBE-bla HEK293T, TGF-beta/Smad beta-lactamase reporter, 5 h; series mostly up to 76.8 µM
Procedure, shortened: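 Fluorescence (ex 405 nm; em 460 and 530 nm) was read 2 h after LiveBLAzer FRET substrate at RT. The preceding compound treatment of overnight-plated SBE-bla HEK293T cells lasted 5 h at 37 C.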

[10] = target: Thyrotropin-releasing hormone receptor (Homo sapiens) (UniProt P34981); test: qHTS assay to identify small molecule antagonists of the thyrotropin-releasing hormone receptor (TRHR) signaling pathway (AID 1346877; active = well fitted inhibition curve with a large enough effect in the repeat runs, not every such curve was filed as active); conditions: TRHR-HEK293, TRH-induced calcium fluorescence, antagonist mode; series mostly up to 51.3 µM
Chain of Thyrotropin-releasing hormone receptor (Homo sapiens) (P34981 whole entry, looked up): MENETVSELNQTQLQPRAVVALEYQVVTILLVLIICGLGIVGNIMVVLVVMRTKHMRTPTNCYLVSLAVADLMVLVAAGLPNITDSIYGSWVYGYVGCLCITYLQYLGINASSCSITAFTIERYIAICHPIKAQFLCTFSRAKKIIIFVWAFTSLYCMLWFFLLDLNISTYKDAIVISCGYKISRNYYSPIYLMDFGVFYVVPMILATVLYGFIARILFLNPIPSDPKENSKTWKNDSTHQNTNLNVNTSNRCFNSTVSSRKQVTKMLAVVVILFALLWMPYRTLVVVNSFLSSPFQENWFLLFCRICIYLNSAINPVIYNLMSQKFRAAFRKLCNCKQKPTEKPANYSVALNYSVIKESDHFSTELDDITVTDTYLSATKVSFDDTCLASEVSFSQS
Procedure, shortened: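 Calcium signal in dye-loaded TRHR/HEK293 cells; compounds added 5 min before TRH (1 nM final); fluorescence monitored 3 min at 1 s steps.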
% is set by controls: 0 for no effect and ±100 for the full control effect.

CCOc1ccccc1O
inactive: Potency [1] | Potency [2] | Potency [3] | Potency [4] | Potency [5] | Potency [6] | outcome [7] | outcome [8] | outcome [9]

Cc1c(N=C=O)cccc1N=C=O
inactive: Potency [1] | Potency [2] | Potency [3] | Potency [4] | Potency [5] | Potency [6] | outcome [7] | outcome [8] | outcome [9] | outcome [10]

C[C@@H](O)[C@H]1C(=O)N2C(C(=O)O)=C(S[C@@H]3CN[C@H](CNS(N)(=O)=O)C3)[C@H](C)[C@H]12
inactive: Potency [1] | Potency [2] | Potency [3] | Potency [4] | Potency [5] | Potency [6] | outcome [7] | outcome [8] | outcome [9] | outcome [10]

CC(C)(C)N
inactive: Potency [1] | Potency [2] | Potency [3] | Potency [4] | Potency [5] | Potency [6] | outcome [7] | outcome [8] | outcome [9]

CCCCCCCCCCCCCCCCCCCl
inactive: activity change, negative = inhibition [1] 0.518% [at 8.39 µM] | activity change, negative = cytotoxicity [2] -0.0193% [at 8.39 µM] | activation [3] -0.486% [at 8.39 µM] | activity change, negative = inhibition [4] 7.9% [at 8.39 µM] | activity change, negative = cytotoxicity [5] -19.4% [at 8.39 µM] | activity change, negative = cytotoxicity [6] -1.64% [at 8.39 µM] | viability change, negative = cytotoxic [7] -4.8% [at 6.97 µM] | activity change, negative = cytotoxicity [8] 3.73% [at 6.97 µM] | activation [9] 1.95% [at 6.97 µM]

CC(CCl)OC(C)CCl (stereo not given)
inactive: Potency [1] | Potency [2] | Potency [3] | Potency [4] | Potency [5] | Potency [6] | outcome [7] | outcome [8] | outcome [9] | outcome [10]

O=C(O)c1ccccc1[N+](=O)[O-]
inactive: Potency [1] | Potency [2] | Potency [3] | Potency [4] | Potency [5] | Potency [6] | outcome [7] | outcome [8] | outcome [9] | outcome [10]

CC(O)CN (stereo not given)
inactive: Potency [1] | Potency [2] | Potency [3] | Potency [4] | Potency [5] | Potency [6] | outcome [7] | outcome [8] | outcome [9] | outcome [10]

CCCC(=O)OCCC(C)C
inactive: Potency [1] | Potency [2] | Potency [3] | Potency [4] | Potency [5] | Potency [6] | outcome [7] | outcome [8] | outcome [9]

CCCC1CCOC(C)S1 (stereo not given)
inactive: Potency [1] | Potency [2] | Potency [3] | Potency [4] | Potency [5] | Potency [6] | outcome [7] | outcome [8] | outcome [9] | outcome [10]

CCCCCCCCCCCCSCCOCCO
inactive: Potency [1] | Potency [2] | Potency [3] | Potency [4] | Potency [5] | Potency [6] | outcome [7] | outcome [8] | outcome [9] | outcome [10]

Nc1ccc(F)cc1F
inactive: Potency [1] | Potency [2] | Potency [3] | Potency [4] | Potency [5] | Potency [6] | outcome [7] | outcome [8] | outcome [9]

C/C=C1\[C@H]2C=C(C)C[C@]1(N)c1ccc(=O)[nH]c1C2
inactive: Potency [1] | Potency [2] | Potency [3] | Potency [4] | Potency [5] | Potency [6] | outcome [7] | outcome [8] | outcome [9] | outcome [10]

C=CC(C)CCC=C(C)C (stereo not given)
inactive: Potency [1] | Potency [2] | Potency [3] | Potency [4] | Potency [5] | Potency [6] | outcome [7] | outcome [8] | outcome [9]

CC1(C)C(=O)NC(=O)N1CO
inactive: Potency [1] | Potency [2] | Potency [3] | Potency [4] | Potency [5] | Potency [6] | outcome [7] | outcome [8] | outcome [9]

O=C(OCCOCCOCCOC(=O)c1ccccc1)c1ccccc1
inactive: Potency [1] | Potency [2] | Potency [3] | Potency [4] | Potency [5] | Potency [6] | outcome [7] | outcome [8] | outcome [9] | outcome [10]

CCc1ccc(C(=O)C(C)CN2CCCCC2)cc1 (stereo not given)
inactive: Potency [1] | Potency [2] | Potency [3] | Potency [4] | Potency [5] | Potency [6] | outcome [7] | outcome [8] | outcome [9] | outcome [10]

CCCCCCCCCCCCCCCCC(=O)O
inactive: Potency [1] | Potency [2] | Potency [3] | Potency [4] | Potency [5] | Potency [6] | outcome [7] | outcome [8] | outcome [9]

CCC[Si](OC)(OC)OC
inactive: Potency [1] | Potency [2] | Potency [3] | Potency [4] | Potency [5] | Potency [6] | outcome [7] | outcome [8] | outcome [9] | outcome [10]

CCCCOc1ccc(N)cc1
inactive: Potency [1] | Potency [2] | Potency [3] | Potency [4] | Potency [5] | Potency [6] | outcome [7] | outcome [8] | outcome [9] | outcome [10]

CCCOC(C)=O
inactive: Potency [1] | Potency [2] | Potency [3] | Potency [4] | Potency [5] | Potency [6] | outcome [7] | outcome [8] | outcome [9]

C[Si](C)(C)O[Si](C)(C)O[Si](C)(C)C
inactive: Potency [1] | Potency [2] | Potency [3] | Potency [4] | Potency [5] | Potency [6] | outcome [7] | outcome [8] | outcome [9] | outcome [10]

O=C1C=CCCC1
inactive: Potency [1] | Potency [2] | Potency [3] | Potency [4] | Potency [5] | Potency [6] | outcome [7] | outcome [8] | outcome [9]

CC(C)(C)c1cc(C=O)cc(C(C)(C)C)c1O
inactive: Potency [1] | Potency [2] | Potency [3] | Potency [4] | Potency [5] | Potency [6] | outcome [7] | outcome [8] | outcome [9] | outcome [10]
